Measurements taken from PubChem BioAssay AID1159580 (chemical genetic matrix, 2015).
Values joined by “and” are separate entries in the source; they are usually repeats but may differ in a detail not shown here. Equal values may be shown once. Among all 5,500 compounds or so, about 2,000 (36%) were called active. About 18% were inconclusive and are not listed. Rule as the data show it: active = normalized growth mostly below about 0.91 (no sharp cut-off); inconclusive = no clear call, values can overlap the other calls; inactive = mostly above about 0.92. The list shows a part of the results.

Test: chemical genetic growth profiling, strain panel (AID 1159580);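 also: tested at 20 µM; growth read once vehicle control cultures reached saturation at 30 °C; 1 = growth at the plate median or of vehicle wells; lower values mean less growth of the strain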
Details: S. cerevisiae deletion strains, growth OD

Measured: normalized growth

O=C1NC(O)=NC1(c1ccccc1)c1ccccc1
inactive: locus YAL013W, strain DEP1, stronger effect = lower value 1.01 and 0.988 | locus YAL021C, strain ccr4, stronger effect = lower value 1.01 | locus YAL026C, strain drs2, stronger effect = lower value 1.01 | locus YAL030W, strain snc1, stronger effect = lower value 1.02 | locus YAL040C, strain CLN3, stronger effect = lower value 0.959 | locus YBL061C, strain skt5, stronger effect = lower value 1.01 | locus YBR009C, strain hhf1, stronger effect = lower value 1 | locus YBR021W, strain FUR4, stronger effect = lower value 0.995 | locus YBR023C, strain chs3, stronger effect = lower value 1.03 | locus YBR171W, strain sec66, stronger effect = lower value 1.02 | locus YBR229C, strain ROT2, stronger effect = lower value 1 | locus YBR231C, strain swc5, stronger effect = lower value 1.02 | locus YBR279W, strain paf1, stronger effect = lower value 1.01 | locus YCL011C, strain gbp2, stronger effect = lower value 1.02 | locus YCL016C, strain dcc1, stronger effect = lower value 1.02 | locus YCL029C, strain bik1, stronger effect = lower value 1.03 | locus YCL061C, strain MRC1 (second series), stronger effect = lower value 0.986 | locus YCL061C, strain MRC1, stronger effect = lower value 1.01 | locus YCL069W, strain vba3, stronger effect = lower value 1.02 | locus YCR088W, strain abp1, stronger effect = lower value 1.01 | locus YDL005C, strain med2, stronger effect = lower value 1.03 | locus YDL035C, strain GPR1, stronger effect = lower value 1.01 | locus YDL040C, strain nat1, stronger effect = lower value 1.02 | locus YDL074C, strain BRE1, stronger effect = lower value 1.02 | locus YDL101C, strain DUN1, stronger effect = lower value 1.01 | locus YDL134C, strain PPH21, stronger effect = lower value 1.01 | locus YDL185W, strain tfp1, stronger effect = lower value 1.01 | locus YDL192W, strain arf1, stronger effect = lower value 1.01 | locus YDR001C, strain nth1, stronger effect = lower value 1.02 | locus YDR069C, strain doa4, stronger effect = lower value 0.999 | locus YDR101C, strain arx1, stronger effect = lower value 1.01 | locus YDR137W, strain rgp1, stronger effect = lower value 1.04 | locus YDR150W, strain NUM1, stronger effect = lower value 1.01 | locus YDR159W, strain sac3, stronger effect = lower value 0.98 | locus YDR162C, strain NBP2, stronger effect = lower value 1.01 | locus YDR195W, strain ref2 0.987 | locus YDR297W, strain sur2, stronger effect = lower value 1.02 | locus YDR318W, strain mcm21, stronger effect = lower value 1.02 | locus YDR334W, strain swr1, stronger effect = lower value 1.01 | locus YDR335W, strain msn5, stronger effect = lower value 1.02 | locus YDR363W, strain ESC2, stronger effect = lower value 0.954 | locus YDR388W, stronger effect = lower value 1.02 | locus YDR392W, strain spt3, stronger effect = lower value 0.932 | locus YDR502C, strain sam2, stronger effect = lower value 1 | locus YEL003W, strain gim4, stronger effect = lower value 1 | locus YEL037C, strain rad23, stronger effect = lower value 1.01 | locus YEL061C, strain CIN8 (second series), stronger effect = lower value 1.02 | locus YEL061C, strain CIN8, stronger effect = lower value 1.01 | locus YER002W, strain NOP16, stronger effect = lower value 0.972 | locus YER015W, strain faa2, stronger effect = lower value 1 | locus YER016W, strain bim1, stronger effect = lower value 1.02 | locus YER110C, stronger effect = lower value 1.01 | locus YER111C, strain swi4, stronger effect = lower value 1.02 | locus YER155C, strain BEM2 (second series), stronger effect = lower value 0.994 | locus YER155C, strain BEM2, stronger effect = lower value 1.02 | locus YER167W, strain BCK2, stronger effect = lower value 1.01 | locus YFR010W, strain ubp6, stronger effect = lower value 1.01 | locus YGL078C, strain dbp3, stronger effect = lower value 1.01 | locus YGL086W, strain mad1, stronger effect = lower value 0.997 | locus YGL167C, strain pmr1, stronger effect = lower value 1.03 | locus YGL173C, strain kem1, stronger effect = lower value 1.01 | locus YGL227W, strain vid30, stronger effect = lower value 1.02 | locus YGL240W, strain doc1, stronger effect = lower value 1.01 | locus YGL248W, strain PDE1, stronger effect = lower value 1.01 | locus YGL253W, strain hxk2, stronger effect = lower value 1.01 | locus YGR078C, strain PAC10, stronger effect = lower value 1.01 | locus YGR135W, strain pre9, stronger effect = lower value 1.01 | locus YGR229C, strain SMI1, stronger effect = lower value 0.998 | locus YGR252W, strain gcn5, stronger effect = lower value 0.923 | locus YHR013C, strain ard1, stronger effect = lower value 1.02 | locus YHR027C, strain rpn1, stronger effect = lower value 1.01 | locus YHR030C, strain SLT2, stronger effect = lower value 1.01 and 0.991 | locus YHR079C, strain IRE1 (second series), stronger effect = lower value 1.03 | locus YHR079C, strain IRE1, stronger effect = lower value 0.991 | locus YHR094C, strain hxt1, stronger effect = lower value 1.01 | locus YHR129C, strain ARP1, stronger effect = lower value 1.01 | locus YHR142W, strain chs7, stronger effect = lower value 1.03 | locus YHR200W, strain rpn10, stronger effect = lower value 1.01 | locus YIL066C, strain RNR3, stronger effect = lower value 1.02 | locus YIL073C, strain SPO22, stronger effect = lower value 1.03 | locus YIL125W, strain kgd1, stronger effect = lower value 1.01 | locus YIR030C, strain dcg1, stronger effect = lower value 1.01 | locus YJL092W, strain hpr5, stronger effect = lower value 1.01 | locus YJL095W, strain BCK1 (second series), stronger effect = lower value 1.02 | locus YJL095W, strain BCK1, stronger effect = lower value 1.01 | locus YJL115W, strain asf1, stronger effect = lower value 1.01 | locus YJL129C, strain trk1, stronger effect = lower value 1.02 | locus YJL134W, strain LCB3, stronger effect = lower value 1 | locus YJL154C, strain vps35, stronger effect = lower value 1.02 | locus YJL164C, strain tpk1, stronger effect = lower value 1.01 | locus YJL166W, strain qcr8, stronger effect = lower value 1.02 | locus YJL168C, strain set2, stronger effect = lower value 1.01 | locus YJL187C, strain SWE1 (second series), stronger effect = lower value 1.02 | locus YJL187C, strain SWE1, stronger effect = lower value 1.02 | locus YJR043C, strain POL32, stronger effect = lower value 1.01 | locus YJR066W, strain TOR1, stronger effect = lower value 0.96
